An excerpt weighted towards active compounds, which were near 2.2% of everything screened.
aSyn yeast inh: rescues yeast growth from alpha-synuclein toxicity; Yeast expressing alpha-synuclein, growth rescue, BacTiter-Glo, 24 h; Potency, µM (highest dose often 46.1 µM), without a hit: at the top dose growth rescue (activation), most hits filed as activators; 370,000 tested, 0.14% active; further: % of control where 0% means no effect; nearly all actives have a fitted effect of over 65% in size
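Galactose-induced alpha-syn yeast (OD600=0.02, raffinose-pregrown) + pinned cpd, 24 hr, 30 deg C; growth by BacTiter-Glo luminescence. Growth restoration scores as activation.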
FUS suppressor: rescues growth of FUS-expressing yeast; AID 1347120; 390,000 tested, 0.24% active; Potency, µM (highest dose often 76.6 µM), hits mostly activators; S. cerevisiae FUS-expressing, growth rescue, OD600, 24 h;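 further: plate controls were DMSO vehicle for no effect and reference control for full effect; nearly all actives have a fitted effect of over 55% in size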
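Galactose (2%) drives FUS expression in yeast precultured in raffinose; seeding density OD 0.005. Test compounds incubated 24hr at 30C and 99% humidity before absorbance at 600 nm was measured.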
TDP-43 yeast inh: rescues yeast growth from TDP-43 toxicity | TDP-43 expressing yeast growth rescue, BacTiter-Glo, 24 h | Potency, µM (series often up to 46.1 µM), for inactives: top-dose growth rescue (activation), most hits filed as activators | 410,000 tested, 1.8% active | AID 652104; further: % of control where 0% means no effect; nearly all actives have a fitted effect of over 50% in size
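Growth rescue of TDP-43-toxic yeast measured as ATP luminescence (BacTiter-Glo). Cells grown to mid-log in raffinose, induced in galactose at OD600=0.02, exposed to compound 24 hr at 30 deg C.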
Mito fusion act: blocks mitochondrial division or promotes mitochondrial fusion | S. cerevisiae fusion-defective mutant growth rescue, CellTiterGlo 48 h | Potency, µM (doses to about 46.1 µM), inactives show at the top dose growth rescue (activation), hits mostly activators | 320,000 tested, 0.23% active; further: % of control where 0% means no effect; nearly all actives have a fitted effect of over 45% in size
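S. cerevisiae fusion-defective temperature-sensitive mutants (e.g. fzo1-1, mgm1-5) grown 48 h at 37C in YPEG (ethanol/glycerol non-fermentable) medium with 23 nl compound per well; growth rescue read as CellTiterGlo luminescence.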
Abeta yeast res: restores growth of yeast expressing A-beta42 peptide | yeast expressing A-beta42, growth rescue, OD600, 48 h; response scale: 0% DMSO, 100% iron-clioquinol control | Potency, µM (doses to about 46.1 µM), usual class: activators | 410,000 tested, 0.063% active; further: nearly all actives have a fitted effect of over 55% in size
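Yeast A-beta toxicity model in growth medium with pinned compounds, 48 h at 30 C; growth read as absorbance at 600 nm. Normalized to FeCl3/clioquinol equimolar mix (positive) and DMSO (negative).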
Numbers without * were called inactive; i = inactive; ? = inconclusive; . = not tested or not shown; [ ] = dose if it differs, or a comment. The call rests on the fitted dose curve; in most records, active means well fitted curve in the direction sought with a large enough effect; inconclusive means small, poorly fitted or top-dose-only effect, or another doubt; inactive means no such curve, though single readings can be large; an effect the other way counts as inactive or inconclusive. Potency means the concentration at half of the fitted maximal effect.

SMILES	aSyn yeast inh	FUS suppressor	TDP-43 yeast inh	Mito fusion act	Abeta yeast res
O=C(N[C@H]1C/C=C\C[C@@H](CC(=O)N(CCO)Cc2ccccc2)C(=O)N[C@H](Cc2c[nH]c3ccccc23)COC1=O)OCC1c2ccccc2-c2ccccc21	-4%	20µM*	24%	.	i
O=C(CSc1nc2ccccc2nc1N1CCCCC1)N1CCN(C(c2ccccc2)c2ccc(Cl)cc2)CC1 (stereo not given)	.	i	.	.	.
CO/N=C(\c1nonc1N)N1CCN(c2ccc(Cl)cc2[N+](=O)[O-])CC1	4%	i	14µM*	2%	i
Cc1ccc(C)c(S(=O)(=O)N2C(=S)NC(=O)C2C(C)C)c1 (stereo not given)	12%	i	35µM*	17%	i
C/C=C/C1=CC(=O)C[C@H](c2ccc3c(c2)OCO3)C1	8%	i	11µM*	-3%	i
CCn1ncc(Cl)c1C(=O)NC(=S)Nc1ccccc1Br	-26%	i	5.6µM*	7%	i
Cc1ccc(C(=O)Nc2nnc(NC(=S)Nc3ccccc3)s2)cc1	-5%	i	13%	-12%	i
CCCCCCCCCCCCCCCC[n+]1ccc(C(N)=O)cc1	-73%	32µM*	-36%	-18%	i
N#Cc1nc(-c2ccc(OCc3ccccc3Cl)cc2)oc1N1CCCCCC1	6%	.	.	.	.
CN1C(=O)Cc2cc(S(=O)(=O)CCC(=O)N3CCN(c4ccc(Cl)cc4)CC3)ccc21	.	i	21%	.	i
CCOC(=O)C1C(=O)C=C(c2ccc(C)cc2)CC1c1ccccc1 (stereo not given)	2%	i	13%[9.22 µM]	-5%	i
Cc1csc2nc(COc3ccccc3NC(=O)c3ccccc3Cl)cc(=O)n12	.	i	22%	.	i
O=C(COC(=O)c1ccccc1Oc1ccccc1)Nc1ccc(Br)cc1	-14%	.	.	.	.
CCCCCC1CCC(c2n[nH]c(=S)n2C)CC1 (stereo not given)	8%	i	14µM*	?	?
Cc1ccc(S(=O)(=O)N(C)C[C@@H]2Oc3ncc(C#CCC(C)C)cc3C(=O)N([C@H](C)CO)C[C@H]2C)cc1	6%	28µM*	25µM*	.	i
CN(C(=O)c1cccc(Nc2ccc(-c3ccc4c(c3)OCCO4)nn2)c1)C1CCCCC1	16%	25µM*	22%	?	i
O=C(Nc1nc(-c2ccccn2)cs1)c1ccc2c(c1)OCCO2	?	i	?	0%	13µM*
COc1ccc(-c2ccc(=O)n(Cc3c(F)cccc3Cl)n2)cc1	2%	i	?	?	i
Nc1ccccc1C(=O)/C=C/c1ccc2c(c1)OCO2	-3%	i	26%	-1%	i
Cc1nn(-c2ccccc2)c(N)c1N=Nc1ccccc1	-14%	i	?	?	i
CNC(=O)CCc1nc(-c2ccc(C(C)C)cc2)no1	.	i	.	.	.
COc1ccccc1-c1nn(CCC(=O)Nc2ccc(C)cc2)c2nc(C)cc(C)c12	?	i	35µM*	.	i
CCCNC(=O)c1cnn2c(C(F)F)cc(-c3ccccc3)nc12	.	i	13µM*	.	i
Cc1oc(-c2ccccc2F)nc1CS(=O)(=O)CC(=O)N1CCN(c2cccc(C(F)(F)F)c2)CC1	.	i	25%	.	i
CCC(C(=O)Nc1ccc2c(c1)OCCO2)n1nnc2ccccc2c1=O (stereo not given)	2%	i	?	3%	i
SMILES	aSyn yeast inh	FUS suppressor	TDP-43 yeast inh	Mito fusion act	Abeta yeast res
Cc1cc(OCc2cccc(S(=O)(=O)N3CCOCC3)c2)ccc1Cl	0%	i	35µM*	-8%	i
O=C1c2ccccc2NC(c2ccc(OCc3ccccc3)c(OCc3ccccc3)c2)N1Cc1ccco1 (stereo not given)	9%	.	.	.	.
COCCCCOc1cc2nc(N3CCCN(C)CC3)nc(NC3CCN(C)CC3)c2cc1OC	-7%	.	.	.	.
Cc1noc(C)c1COc1cccc(C(=O)Nc2ccc(C#N)cc2)c1	-2%	i	14µM*	5%	i
CC(c1ccccc1)N1CCn2c(nc3cc(NC(=O)NC4CCCCC4)ccc32)C1 (stereo not given)	7%	11µM*	-11%	-4%	i
Cc1ccc(N(C)S(=O)(=O)c2cccc(C(=O)Nc3nc4ccccc4[nH]3)c2)cc1	-1%	.	21%	20µM*	i
Cc1ccccc1CNC(=O)c1ccc2ccccc2n1	12%	i	16µM*	?	i

Assay outcomes (PubChem BioAssay)
